About 7,900 targets were measured; listed, in parts, are those with a hit and a random draw of the rest. About 0.6% of all pairs of compound and target were hits. Unmarked numbers belong to inactive results.
How the values were obtained:
Experiment in all cases: log2 fold change, soluble protein after heating vs DMSO (PISA); higher = thermal stabilisation; K562 cells, 10 uM, 30 min; active = over 0.2 and 3.5 SD of the protein, either way, in both replicates (recomputed)
[1] = compound: CC1=C(C=C(C=C1)NC(=O)C2=CC(=CC=C2)C(C)(C)C#N)NC3=CC4=C(C=C3)N=CN(C4=O)C
Procedure, shortened: (§1)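 Aliquots of K562 cells (2×10^6 cells/mL) treated with 10 μM compound for 30 min were heated for 3 min over 48°C-58°C. After pooling and extraction in PBS with 0.5% NP-40 at 4°C, soluble protein from a 21,000xg, 90 min spin was quantified by TMTpro 16plex LC-MS/MS with channel sums equalised. Thermal stability is expressed against control samples, from duplicates, as a log2 fold change.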

[2] = compound: CC1=C(C=C(C=C1)NC(=O)C2=CC(=CC=C2)N(C)C)NC(=O)C3=CC=C(C=C3)O
Procedure, shortened: as §1

[3] = compound: CC1=CC=C(C=C1)SC2=C3C=C(SC3=CN=C2)C(=O)N
Procedure, shortened: as §1

[4] = compound: CC1=NC(=CC=C1)C2=C(N=C(N2)C(C)(C)C)C3=CC4=NC=CN=C4C=C3
Procedure, shortened: as §1

Nexturastat A = compound: CCCCN(Cc1ccc(C(=O)NO)cc1)C(=O)Nc1ccccc1 [Nexturastat A]
Procedure, shortened: as §1

vemurafenib = compound: CCCS(=O)(=O)Nc1ccc(F)c(C(=O)c2c[nH]c3ncc(-c4ccc(Cl)cc4)cc23)c1F [vemurafenib]
Procedure, shortened: as §1

[5] = compound: CCCS(=O)(=O)Nc1ccc(F)c(C(=O)c2c[nH]c3ncc(Cl)cc23)c1F
Procedure, shortened: as §1

[6] = compound: CCCc1cc(C)[nH]c(=O)c1CNC(=O)c1cc(-c2ccnc(N3CCN(C)CC3)c2)cc2c1cnn2C(C)C
Procedure, shortened: as §1

givinostat = compound: CCN(CC)Cc1ccc2cc(COC(=O)Nc3ccc(C(=O)NO)cc3)ccc2c1 [givinostat]
Procedure, shortened: as §1

barasertib = compound: CCN(CCCOc1ccc2c(Nc3cc(CC(=O)Nc4cccc(F)c4)[nH]n3)ncnc2c1)CCOP(=O)(O)O [barasertib]
Procedure, shortened: as §1

[7] = compound: CC[C@@H]1C(=O)N(C)c2cnc(Nc3ccc(C(=O)NC4CCN(C)CC4)cc3OC)nc2N1C1CCCC1
Procedure, shortened: as §1

volasertib = compound: CC[C@@H]1C(=O)N(C)c2cnc(Nc3ccc(C(=O)N[C@H]4CC[C@H](N5CCN(CC6CC6)CC5)CC4)cc3OC)nc2N1C(C)C [volasertib]
Procedure, shortened: as §1

[8] = compound: CC[C@H](C)N1C=C(C2=C(C=C(C=C21)C3=CN=C(C=C3)N4CCNCC4)C(=O)NCC5=C(C=C(NC5=O)C)C)C
Procedure, shortened: as §1

epoxomicin = compound: CC[C@H](C)[C@@H](C(=O)N[C@@H]([C@@H](C)O)C(=O)N[C@@H](CC(C)C)C(=O)[C@]1(CO1)C)NC(=O)[C@H]([C@@H](C)CC)N(C)C(=O)C [epoxomicin]
Procedure, shortened: as §1

[9] = compound: CCn1c(C(=O)N(C2CC2)C2CC2)cc2c3c(ncn3C)c(Nc3cc(C)n(C)n3)nc21
Procedure, shortened: as §1

[10] = compound: CCn1cc(-c2ccnc3[nH]c(-c4cccc(CN(C)C)c4)cc23)c(-c2ccc(NC(=O)N(C)C)cc2)n1
Procedure, shortened: as §1

[11] = compound: CN(C)CC(=O)Nc1ccc2[nH]c(=O)c3ccccc3c2c1
Procedure, shortened: as §1

rosiglitazone = compound: CN(CCOC1=CC=C(C=C1)C[C@H]2C(=O)NC(=O)S2)C3=CC=CC=N3 (racemic) [rosiglitazone]
Procedure, shortened: as §1

[12] = compound: CN1C2=C(C3=C1C(=O)N(N=C3)CC4=CC(=CC=C4)N)SC(=C2)S(=O)C
Procedure, shortened: as §1

[13] = compound: CN1CCC(CNc2ccc3ncc(-c4cccc(OC(F)(F)F)c4)n3n2)CC1
Procedure, shortened: as §1

UniProt O43665, sequence (O43665 whole entry, looked up): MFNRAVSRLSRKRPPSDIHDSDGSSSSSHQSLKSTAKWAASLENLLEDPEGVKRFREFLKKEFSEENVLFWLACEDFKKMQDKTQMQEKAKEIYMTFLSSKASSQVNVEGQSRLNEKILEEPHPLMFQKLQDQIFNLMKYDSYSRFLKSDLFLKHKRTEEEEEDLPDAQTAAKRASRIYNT
UniProt Q5VTB9, sequence (Q5VTB9 whole entry, looked up): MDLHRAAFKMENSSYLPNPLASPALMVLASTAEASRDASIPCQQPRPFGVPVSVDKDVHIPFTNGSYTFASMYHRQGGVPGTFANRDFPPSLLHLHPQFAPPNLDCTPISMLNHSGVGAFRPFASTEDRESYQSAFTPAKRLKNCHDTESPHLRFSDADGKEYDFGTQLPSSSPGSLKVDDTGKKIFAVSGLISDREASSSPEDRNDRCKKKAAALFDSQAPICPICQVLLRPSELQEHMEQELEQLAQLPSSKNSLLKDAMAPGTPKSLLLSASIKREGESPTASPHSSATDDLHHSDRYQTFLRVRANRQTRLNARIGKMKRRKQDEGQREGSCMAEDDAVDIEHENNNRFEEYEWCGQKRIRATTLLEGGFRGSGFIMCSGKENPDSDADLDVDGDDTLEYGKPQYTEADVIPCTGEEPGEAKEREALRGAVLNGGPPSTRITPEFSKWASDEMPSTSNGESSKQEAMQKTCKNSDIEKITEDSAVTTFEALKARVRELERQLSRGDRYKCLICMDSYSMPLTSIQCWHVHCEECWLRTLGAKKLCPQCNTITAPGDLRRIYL
UniProt Q99643, sequence (Q99643 whole entry, looked up): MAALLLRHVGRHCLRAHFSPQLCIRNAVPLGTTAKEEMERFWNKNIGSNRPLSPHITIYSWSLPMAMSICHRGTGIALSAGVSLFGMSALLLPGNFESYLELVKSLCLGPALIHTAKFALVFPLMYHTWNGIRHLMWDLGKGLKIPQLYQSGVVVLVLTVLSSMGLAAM
UniProt P58004, sequence (P58004 whole entry, looked up): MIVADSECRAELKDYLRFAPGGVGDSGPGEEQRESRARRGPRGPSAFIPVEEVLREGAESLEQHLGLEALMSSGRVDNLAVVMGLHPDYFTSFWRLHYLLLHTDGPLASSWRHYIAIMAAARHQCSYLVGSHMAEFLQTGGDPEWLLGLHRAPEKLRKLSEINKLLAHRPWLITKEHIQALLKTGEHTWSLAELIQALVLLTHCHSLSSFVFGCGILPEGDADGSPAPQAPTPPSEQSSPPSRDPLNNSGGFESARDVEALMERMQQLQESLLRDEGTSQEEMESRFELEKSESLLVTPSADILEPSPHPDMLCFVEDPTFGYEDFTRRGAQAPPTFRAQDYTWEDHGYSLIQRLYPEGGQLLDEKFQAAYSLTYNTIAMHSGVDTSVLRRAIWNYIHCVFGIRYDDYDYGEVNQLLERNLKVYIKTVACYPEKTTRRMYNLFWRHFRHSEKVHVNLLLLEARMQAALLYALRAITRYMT
UniProt Q9GZR1, sequence (Q9GZR1 whole entry, looked up): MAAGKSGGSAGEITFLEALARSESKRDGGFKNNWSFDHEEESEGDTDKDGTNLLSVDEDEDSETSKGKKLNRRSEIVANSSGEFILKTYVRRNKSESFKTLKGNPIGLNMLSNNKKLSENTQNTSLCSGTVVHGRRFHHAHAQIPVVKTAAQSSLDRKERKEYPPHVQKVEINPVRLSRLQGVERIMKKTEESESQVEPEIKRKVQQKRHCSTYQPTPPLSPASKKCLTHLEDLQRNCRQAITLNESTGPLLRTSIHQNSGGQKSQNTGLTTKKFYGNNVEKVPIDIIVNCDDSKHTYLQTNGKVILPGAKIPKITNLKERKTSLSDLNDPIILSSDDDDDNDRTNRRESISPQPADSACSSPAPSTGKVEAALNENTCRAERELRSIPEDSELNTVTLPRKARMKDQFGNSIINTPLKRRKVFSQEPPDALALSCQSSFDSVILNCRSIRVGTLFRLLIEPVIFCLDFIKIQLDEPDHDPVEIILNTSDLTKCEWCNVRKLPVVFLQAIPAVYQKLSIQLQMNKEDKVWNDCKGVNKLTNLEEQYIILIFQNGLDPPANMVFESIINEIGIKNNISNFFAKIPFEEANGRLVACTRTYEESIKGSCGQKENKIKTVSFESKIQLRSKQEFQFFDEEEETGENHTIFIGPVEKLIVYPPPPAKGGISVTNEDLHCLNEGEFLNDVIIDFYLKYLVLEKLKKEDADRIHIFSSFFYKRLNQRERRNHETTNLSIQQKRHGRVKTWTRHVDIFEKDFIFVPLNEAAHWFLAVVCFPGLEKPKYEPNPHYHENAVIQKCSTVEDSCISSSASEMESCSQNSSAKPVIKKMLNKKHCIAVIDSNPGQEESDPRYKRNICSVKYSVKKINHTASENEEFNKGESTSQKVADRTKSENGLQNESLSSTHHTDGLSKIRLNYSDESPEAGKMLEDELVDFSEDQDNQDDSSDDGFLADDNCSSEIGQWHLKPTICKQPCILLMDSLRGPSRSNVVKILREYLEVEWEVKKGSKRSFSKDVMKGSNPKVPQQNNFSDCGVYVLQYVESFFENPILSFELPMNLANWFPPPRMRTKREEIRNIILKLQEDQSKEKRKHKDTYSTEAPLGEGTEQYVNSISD
UniProt P40938, sequence (P40938 whole entry, looked up): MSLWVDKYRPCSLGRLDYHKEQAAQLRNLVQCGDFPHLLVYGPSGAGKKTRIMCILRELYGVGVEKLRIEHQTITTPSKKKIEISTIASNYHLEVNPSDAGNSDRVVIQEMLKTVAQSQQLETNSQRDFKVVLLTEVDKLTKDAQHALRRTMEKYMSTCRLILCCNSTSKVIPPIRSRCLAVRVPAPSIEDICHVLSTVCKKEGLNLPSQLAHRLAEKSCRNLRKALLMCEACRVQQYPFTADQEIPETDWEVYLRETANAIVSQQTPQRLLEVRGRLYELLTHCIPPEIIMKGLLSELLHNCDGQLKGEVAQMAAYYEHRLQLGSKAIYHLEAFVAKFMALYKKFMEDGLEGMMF
UniProt Q99961, sequence (Q99961 whole entry, looked up): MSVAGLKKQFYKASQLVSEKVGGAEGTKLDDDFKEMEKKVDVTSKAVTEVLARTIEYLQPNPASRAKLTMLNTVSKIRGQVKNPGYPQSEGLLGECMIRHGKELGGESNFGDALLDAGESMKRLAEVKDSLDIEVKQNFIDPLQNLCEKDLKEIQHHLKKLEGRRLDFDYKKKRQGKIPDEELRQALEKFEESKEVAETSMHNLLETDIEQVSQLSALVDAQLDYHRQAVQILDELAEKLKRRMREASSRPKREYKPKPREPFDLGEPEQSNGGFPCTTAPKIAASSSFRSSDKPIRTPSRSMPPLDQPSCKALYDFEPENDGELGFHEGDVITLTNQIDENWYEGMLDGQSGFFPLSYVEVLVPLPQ
UniProt Q13530, sequence (Q13530 whole entry, looked up): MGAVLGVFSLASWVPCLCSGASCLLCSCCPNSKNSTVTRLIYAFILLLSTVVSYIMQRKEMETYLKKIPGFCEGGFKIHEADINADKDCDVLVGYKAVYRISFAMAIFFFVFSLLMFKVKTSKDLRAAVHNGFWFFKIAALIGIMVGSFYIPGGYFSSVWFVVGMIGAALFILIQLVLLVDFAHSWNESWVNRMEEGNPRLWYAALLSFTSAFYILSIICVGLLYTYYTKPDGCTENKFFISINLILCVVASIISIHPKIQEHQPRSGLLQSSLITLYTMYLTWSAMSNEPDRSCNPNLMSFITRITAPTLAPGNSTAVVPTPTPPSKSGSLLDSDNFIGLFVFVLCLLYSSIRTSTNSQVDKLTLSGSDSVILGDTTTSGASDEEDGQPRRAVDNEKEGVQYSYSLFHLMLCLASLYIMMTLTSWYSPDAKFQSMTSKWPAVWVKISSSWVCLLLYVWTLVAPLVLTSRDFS
UniProt Q04206, sequence (Q04206 whole entry, looked up): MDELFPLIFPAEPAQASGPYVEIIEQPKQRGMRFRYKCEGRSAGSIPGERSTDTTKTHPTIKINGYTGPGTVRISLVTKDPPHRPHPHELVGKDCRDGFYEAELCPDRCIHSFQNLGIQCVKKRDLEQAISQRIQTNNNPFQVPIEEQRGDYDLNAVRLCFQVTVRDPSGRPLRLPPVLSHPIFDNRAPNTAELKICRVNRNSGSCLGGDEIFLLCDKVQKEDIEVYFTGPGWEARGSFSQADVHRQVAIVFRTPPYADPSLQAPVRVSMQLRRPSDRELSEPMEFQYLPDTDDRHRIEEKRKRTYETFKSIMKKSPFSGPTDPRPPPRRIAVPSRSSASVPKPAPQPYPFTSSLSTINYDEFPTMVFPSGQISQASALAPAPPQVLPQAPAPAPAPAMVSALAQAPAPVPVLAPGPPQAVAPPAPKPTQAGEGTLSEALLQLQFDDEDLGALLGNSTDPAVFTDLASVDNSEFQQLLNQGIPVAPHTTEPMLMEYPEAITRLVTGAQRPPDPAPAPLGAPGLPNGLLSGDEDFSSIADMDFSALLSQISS
UniProt Q13546, sequence (Q13546 whole entry, looked up): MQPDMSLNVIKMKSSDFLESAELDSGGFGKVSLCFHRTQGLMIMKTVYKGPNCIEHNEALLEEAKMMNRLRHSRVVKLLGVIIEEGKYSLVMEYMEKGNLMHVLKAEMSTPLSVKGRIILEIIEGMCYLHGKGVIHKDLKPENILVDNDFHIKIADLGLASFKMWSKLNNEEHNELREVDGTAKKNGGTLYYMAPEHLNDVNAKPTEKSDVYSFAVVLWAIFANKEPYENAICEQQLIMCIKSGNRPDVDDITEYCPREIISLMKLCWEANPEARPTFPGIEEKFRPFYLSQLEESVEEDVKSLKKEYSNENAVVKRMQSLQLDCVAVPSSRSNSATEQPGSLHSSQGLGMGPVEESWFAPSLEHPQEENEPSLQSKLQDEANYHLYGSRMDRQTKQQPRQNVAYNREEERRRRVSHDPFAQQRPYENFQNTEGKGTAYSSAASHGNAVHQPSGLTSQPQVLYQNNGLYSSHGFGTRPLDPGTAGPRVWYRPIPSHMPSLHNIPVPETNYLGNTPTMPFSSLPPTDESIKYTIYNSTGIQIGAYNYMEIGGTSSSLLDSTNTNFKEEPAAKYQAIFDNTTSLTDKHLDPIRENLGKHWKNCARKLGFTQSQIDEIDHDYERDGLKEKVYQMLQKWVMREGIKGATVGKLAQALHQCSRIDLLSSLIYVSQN

| Target | log2 fold change [1] | log2 fold change [2] | log2 fold change [3] | log2 fold change [4] | log2 fold change (Nexturastat A) | log2 fold change (vemurafenib) | log2 fold change [5] | log2 fold change [6] | log2 fold change (givinostat) | log2 fold change (barasertib) | log2 fold change [7] | log2 fold change (volasertib) | log2 fold change [8] | log2 fold change (epoxomicin) | log2 fold change [9] | log2 fold change [10] | log2 fold change [11] | log2 fold change (rosiglitazone) | log2 fold change [12] | log2 fold change [13] |
| --- | --- | --- | --- | --- | --- | --- | --- | --- | --- | --- | --- | --- | --- | --- | --- | --- | --- | --- | --- | --- |
| SDHC (UniProt Q99643) | 0.01 | 0.023 | -0.041 | 0.023 | -0.217 | 0.128 | 0.038 | -0.122 | -0.108 | -0.04 | 0.042 | 0.036 | -0.1 | 0.205 | 0.018 | 0 | 0.264 | 0.064 | -0.068 | 0.023 |
| RFC3 (UniProt P40938) | -0.003 | -0.031 | 0.05 | 0.058 | -0.032 | 0.048 | 0.101 | 0 | -0.007 | -0.011 | -0.008 | -0.052 | 0.047 | 0.042 | 0.001 | -0.081 | 0.038 | 0.05 | -0.096 | -0.008 |
| RNF220 (UniProt Q5VTB9) | -0.01 | -0.086 | 0.008 | 0.047 | 0.008 | -0.001 | -0.001 | -0.023 | 0.038 | 0.016 | -0.047 | -0.114 | 0.085 | -0.021 | -0.045 | -0.043 | -0.03 | 0.002 | -0.045 | 0.003 |
| RRAGB (UniProt Q5VZM2) | 0.013 | 0.018 | 0.011 | -0.01 | -0.071 | 0.001 | 0.028 | -0.023 | -0.044 | -0.004 | 0 | 0.011 | -0.017 | 0.047 | 0.015 | -0.041 | -0.027 | -0.015 | -0.022 | -0.191 |
| RELA (UniProt Q04206) | 0.013 | 0 | 0.016 | 0.014 | 0.028 | 0.014 | 0.067 | 0.021 | 0.015 | 0.013 | -0.063 | -0.263 (active) | 0.013 | 0.025 | 0.027 | -0.043 | -0.019 | 0.039 | -0.009 | -0.011 |
| SEC23A (UniProt Q15436) | 0.005 | -0.067 | -0.027 | -0.041 | 0.008 | 0.049 | 0.06 | 0.003 | -0.025 | 0.027 | 0.149 | -0.156 | 0.1 | -0.016 | 0.017 | -0.123 | 0.052 | -0.011 | -0.027 | 0.042 |
| RABGAP1L isoform 3 (UniProt Q5R372) | 0.002 | 0.018 | 0.018 | -0.005 | -0.058 | -0.008 | 0.073 | 0.03 | 0.034 | 0.022 | -0.046 | -0.107 | 0.053 | 0.08 | -0.028 | -0.034 | -0.011 | -0.026 | 0.02 | 0.025 |
| RUNX1 isoform 8 (UniProt Q01196) | 0.236 | 0.018 | 0.059 | -0.045 | -0.231 | -0.026 | 0.046 | 0.088 | 0.076 | -0.058 | -0.331 | -0.434 (active) | 0.086 | -0.206 | 0.035 | -0.089 | 0.06 | 0.032 | -0.027 | -0.102 |
| SEPTIN5 (UniProt Q99719) | 0.026 | 0 | 0.007 | 0.003 | -0.06 | -0.015 | -0.015 | 0.104 | -0.006 | -0.013 | 0.03 | 0.047 | -0.003 | -0.025 | 0.016 | -0.052 | -0.019 | 0.032 | -0.09 | -0.009 |
| SERINC3 (UniProt Q13530) | -0.136 | -0.001 | 0.009 | 0.054 | 0.011 | 0.083 | 0.002 | -0.414 (active) | 0.064 | 0.038 | 0.165 | 0.075 | -0.144 | -0.092 | 0.029 | -0.064 | 0.043 | 0.049 | -0.014 | 0.046 |
| SENP6 (UniProt Q9GZR1) | -0.048 | -0.006 | 0.037 | -0.007 | 0.247 | -0.028 | -0.01 | 0.077 | 0.057 | -0.026 | -0.086 | -0.07 | -0.044 | -0.039 | 0.029 | -0.022 | -0.017 | 0.004 | -0.014 | -0.038 |
| SH3GL1 (UniProt Q99961) | 0.022 | -0.077 | 0.06 | 0.021 | 0.141 | 0.1 | 0.1 | 0.037 | 0.024 | 0.084 | -0.137 | -0.459 (active) | 0.082 | 0.008 | -0.077 | -0.028 | 0.091 | 0.062 | -0.006 | -0.196 |
| RGS10 (UniProt O43665) | -0.012 | -0.02 | -0.02 | -0.041 | -0.012 | 0.048 | 0.034 | 0.02 | 0.026 | 0.016 | -0.097 | -0.205 (active) | -0.043 | 0.101 | -0.025 | 0.011 | 0.078 | 0.011 | -0.111 | -0.016 |
| RBM4 (UniProt Q9BWF3) | -0.041 | -0.033 | -0.061 | -0.034 | 0.081 | 0.01 | 0.052 | 0.003 | 0.071 | 0.018 | -0.043 | -0.3 (active) | 0.057 | -0.018 | -0.079 | 0.059 | -0.024 | -0.034 | 0.129 | -0.091 |
| SESN2 (UniProt P58004) | 0.166 | -0.069 | -0.017 | -0.031 | 0.094 | 0.194 | 0.186 | 0.19 | 0.046 | 0.119 | -0.244 | -0.522 (active) | 0.165 | 0.083 | 0.061 | -0.292 | 0.115 | -0.081 | 0.015 | -0.247 |
| RIPK1 (UniProt Q13546) | 0.101 | -0.043 | -0.002 | -0.178 | 0.109 | 0.054 | 0.135 | 0.092 | 0.094 | 0.085 | -0.069 | -0.478 (active) | 0.12 | -0.01 | -0.046 | 0.041 | 0.08 | 0.111 | 0.022 | -0.099 |
